GCN5L2 inh – qHTS Assay for Inhibitors of GCN5L2; GCN5L2 HAT assay, ThioGlo1 CoA-SH fluorescence; 0.21% of 390,000 active; Potency, µM (doses to about 58.9 µM), usual class: inhibitors; AID 504327, 2011; Histone acetyltransferase KAT2A (Homo sapiens), Q92830
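Preincubate 20nM GCN5L2 with compound 15 min, RT → add 50uM ThioGlo1 + 75uM H3(1-25) + 70uM acetyl-CoA → read fluorescence 0 and 20 min. Primary qHTS; fluorescent artifacts likely.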
APE1 inh – qHTS Assay for Inhibitors of the Human Apurinic/apyrimidinic Endonuclease 1 (APE1). DNA repair nuclease/redox regulator APEX1 (Homo sapiens), P27695. recombinant APE1, TAMRA/BHQ-2 abasic DNA cleavage fluorescence. Potency, µM (highest dose often 65.8 µM), usual class: inhibitors. 0.35% of 350,000 active; further: nearly all actives have a fitted effect of over 55% in size
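Enzyme (0.75 nM final) and test compound are incubated 15 min at room temperature before adding 50 nM quenched THF abasic-site duplex. Cleavage dequenches TAMRA, followed at 525/598 nm over three reads one minute apart.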
RECQ1 inh-1 – qHTS Assay for Inhibitors of RecQ-Like Dna Helicase 1 (RECQ1); RECQ1 DNA unwinding, red fluorescence kinetic read; ATP-dependent DNA helicase Q1 (Homo sapiens), P46063; AID 2549, 2010; 0.54% of 240,000 active; Potency, µM (series often up to 57.3 µM), hits mostly inhibitors; further: nearly all actives have a fitted effect of over 30% in size
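RECQ1T1 50 nM; forked duplex (20 bp + 30-nt ss tails) 200 nM, ATP 2 mM final; pH 8.0, 2 mM MgCl2, 2.5 ug/ml poly(dI-dC); 15 min compound preincubation; discontinuous kinetic read over 2 h at RT.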
JMJD2E inh – qHTS Assay for Inhibitors of Human Jumonji Domain Containing 2E (JMJD2E). Lysine-specific demethylase 4E (Homo sapiens), B2RXH2. JMJD2E catalytic domain, FDH-coupled NADH fluorescence (FDH is formaldehyde dehydrogenase). Potency, µM (titrated, usually from 57.1 µM), actives largely listed as inhibitors. 1.6% of 230,000 active; active means well fitted inhibition curve with a large enough effect, not every such curve was filed as active; inconclusive means small, poorly fitted or top-dose-only effect, or another doubt; inactive means no such curve, though single readings can be large or run the other way; further: nearly all actives have a fitted effect of over 50% in size
BLM inh – qHTS Assay for Inhibitors of Bloom's syndrome helicase (BLM); 0.2% of 350,000 active; recombinant BLM DNA unwinding, fluorescence dequenching; Potency, µM (highest dose often 56.1 µM), actives largely listed as inhibitors; further: nearly all actives have a fitted effect of over 35% in size
Target sequence (P54132 whole entry, looked up): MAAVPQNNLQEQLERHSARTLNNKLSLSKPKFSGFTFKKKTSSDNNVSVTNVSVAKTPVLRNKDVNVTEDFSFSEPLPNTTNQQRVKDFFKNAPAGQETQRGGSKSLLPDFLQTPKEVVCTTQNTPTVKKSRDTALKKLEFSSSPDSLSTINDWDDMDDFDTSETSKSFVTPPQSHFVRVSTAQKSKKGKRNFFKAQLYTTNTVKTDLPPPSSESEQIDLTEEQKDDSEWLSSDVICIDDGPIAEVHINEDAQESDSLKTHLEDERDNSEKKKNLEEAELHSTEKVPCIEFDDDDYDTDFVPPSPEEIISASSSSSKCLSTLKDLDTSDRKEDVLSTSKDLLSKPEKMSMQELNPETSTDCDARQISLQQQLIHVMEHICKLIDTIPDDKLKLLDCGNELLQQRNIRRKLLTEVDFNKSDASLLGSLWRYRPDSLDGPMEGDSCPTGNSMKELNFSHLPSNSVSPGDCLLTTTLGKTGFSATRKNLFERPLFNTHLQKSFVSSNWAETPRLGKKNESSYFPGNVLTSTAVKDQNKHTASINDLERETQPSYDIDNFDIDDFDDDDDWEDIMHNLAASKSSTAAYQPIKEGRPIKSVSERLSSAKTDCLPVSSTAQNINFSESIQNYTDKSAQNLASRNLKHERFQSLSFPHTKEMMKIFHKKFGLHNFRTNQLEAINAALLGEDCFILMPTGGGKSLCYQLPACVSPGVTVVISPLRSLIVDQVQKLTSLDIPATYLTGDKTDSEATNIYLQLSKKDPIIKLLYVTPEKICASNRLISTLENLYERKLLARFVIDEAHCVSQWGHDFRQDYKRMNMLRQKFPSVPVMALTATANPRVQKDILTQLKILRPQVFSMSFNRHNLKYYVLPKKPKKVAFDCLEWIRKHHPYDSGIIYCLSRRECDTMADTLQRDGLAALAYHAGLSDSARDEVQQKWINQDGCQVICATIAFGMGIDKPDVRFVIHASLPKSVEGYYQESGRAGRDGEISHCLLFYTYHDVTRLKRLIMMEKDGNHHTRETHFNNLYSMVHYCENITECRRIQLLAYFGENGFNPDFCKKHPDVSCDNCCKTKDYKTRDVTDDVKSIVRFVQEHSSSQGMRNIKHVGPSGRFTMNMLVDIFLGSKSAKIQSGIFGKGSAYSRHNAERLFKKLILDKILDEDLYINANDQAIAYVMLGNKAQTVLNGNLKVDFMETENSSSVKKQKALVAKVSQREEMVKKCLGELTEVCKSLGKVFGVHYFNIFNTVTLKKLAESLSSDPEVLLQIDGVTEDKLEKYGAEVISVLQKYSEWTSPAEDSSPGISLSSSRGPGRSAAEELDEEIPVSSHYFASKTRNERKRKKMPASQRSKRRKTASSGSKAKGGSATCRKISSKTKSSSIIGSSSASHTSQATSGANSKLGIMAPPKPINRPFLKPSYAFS
L3MBTL1 inh-1 – qHTS Assay for the Inhibitors of L3MBTL1. Lethal(3)malignant brain tumor-like protein 1 (Homo sapiens), Q9Y468. AlphaScreen L3MBTL1–H3K9me1 peptide binding. Potency, µM (doses to about 57.1 µM), usual class: inhibitors. 0.66% of 230,000 active; further: nearly all actives have a fitted effect of over 60% in size
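L3MBTL1 50 nM + b-AHA-H3(1-15)K9me1 75 nM, 30 min RT; compound added, 30 min RT; streptavidin donor/Ni-chelate acceptor beads 10 ug/mL each final, 30 min RT dark; AlphaScreen read.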
RECQ1 conf – Confirmation qHTS Assay for Inhibitors of RecQ-Like Dna Helicase 1 (RECQ1); RECQ1 helicase DNA unwinding, fluorescence; Potency, µM (titrated, usually from 229 µM), hits mostly inhibitors; 28% of 610 active; shares compounds with RECQ1 inh-1; further: nearly all actives have a fitted effect of over 45% in size
RECQ1 ADP FP – Counterscreen for RECQ1 Inhibitors: ADP Fluorescence Polarization Displacement Assay | Potency, µM (top dose mostly 228 µM), hits mostly inhibitors | shares compounds with RECQ1 inh-1 | 27% of 530 active | AID 2711, 2010 | ADP fluorescence polarization displacement counterscreen; further: nearly all actives have a fitted effect of over 45% in size
RECQ1 inh-2 – Confirmation qHTS Assay for Inhibitors of RecQ-Like Dna Helicase 1 (RECQ1) - Round 2 Cherry Picks; 15% of 1,100 active; recombinant RECQ1 DNA unwinding, red fluorescence; shares compounds with RECQ1 inh-1; Potency, µM (titrated, usually from 119 µM), usual class: inhibitors; further: nearly all actives have a fitted effect of over 50% in size
L3MBTL1 inh-2 – qHTS Assay for the Inhibitors of L3MBTL1: Hit Validation; Potency, µM, most hits filed as inhibitors; 91% of 500 active; L3MBTL1 methyl-lysine binding inhibition, biochemical qHTS; shares compounds with L3MBTL1 inh-1; further: nearly all actives have a fitted effect of over 70% in size
L3MBTL1 ctr – qHTS Assay for the Inhibitors of L3MBTL1: Hit Validationin AlphaScreen Counterscreen; shares compounds with L3MBTL1 inh-1; 500 tested, under 10 active; AlphaScreen counterscreen, signal inhibition; Potency, µM (top dose mostly 57.1 µM), most hits filed as inhibitors; AID 602224, 2012
Hits are given with their value; [ ] = dose if it differs, or a comment. Many of the other results were omitted from the sample, so hits are more common in it than they were. Unless noted, the call rests on the fitted dose curve; in most records, active means well fitted curve in the direction sought with a large enough effect; inconclusive means small, poorly fitted or top-dose-only effect, or another doubt; inactive means no such curve, though single readings can be large; an effect the other way counts as inactive or inconclusive.

`CC1CCN(S(=O)(=O)c2ccc(NC(=O)N3c4ccccc4Sc4ccccc43)cc2)CC1` gave GCN5L2 inh inactive, APE1 inh inactive, RECQ1 inh-1 inactive, JMJD2E inh inactive, BLM inh inactive, L3MBTL1 inh-1 inactive, RECQ1 conf inactive and RECQ1 ADP FP inactive.
COc1cc(Br)c(CCNC(=O)c2ccco2)cc1OC was read as GCN5L2 inh inactive, APE1 inh inactive, RECQ1 inh-1 inconclusive, JMJD2E inh inactive, BLM inh inactive, L3MBTL1 inh-1 inactive[11.4 µM] and RECQ1 inh-2 inactive.
For Cn1nnc(NC(=O)c2ccc3ccccc3c2)n1 the results were GCN5L2 inh inactive, APE1 inh inactive, RECQ1 inh-1 inactive, JMJD2E inh inactive, BLM inh inactive and L3MBTL1 inh-1 inactive.
`CC(=O)c1ccc(S(=O)(=O)Nc2ccc(-c3ccc4nnc(C)n4n3)cc2)cc1` gave GCN5L2 inh inactive, APE1 inh inconclusive, RECQ1 inh-1 inconclusive, JMJD2E inh inconclusive, BLM inh inactive and RECQ1 inh-2 inconclusive.
For COC(=O)c1ccc(C)c(NC(=O)CCc2ccc(OC)c(OC)c2)c1 the results were GCN5L2 inh inactive, APE1 inh inactive, RECQ1 inh-1 inactive, JMJD2E inh inactive, BLM inh inactive and L3MBTL1 inh-1 inactive.
For CCCC1=NN2C(=N)/C(=C\c3ccc(SCc4ccco4)o3)C(=O)N=C2S1 the results were GCN5L2 inh inconclusive, APE1 inh 4µM, RECQ1 inh-1 10µM, JMJD2E inh inconclusive, BLM inh inconclusive and RECQ1 inh-2 35µM.
Screening O=C(O)c1ccc(CN2C(=O)CSC2=S)cc1 returned GCN5L2 inh inactive, APE1 inh inconclusive, RECQ1 inh-1 16µM, JMJD2E inh inactive, BLM inh inactive, L3MBTL1 inh-1 inconclusive, RECQ1 conf inactive, RECQ1 ADP FP inactive and RECQ1 inh-2 inactive.
O=C(/C=C/c1ccco1)N(c1ccccn1)c1ccccn1 was read as GCN5L2 inh inconclusive, APE1 inh inconclusive, RECQ1 inh-1 inconclusive, JMJD2E inh inconclusive, BLM inh inconclusive, L3MBTL1 inh-1 4µM, RECQ1 inh-2 45µM, L3MBTL1 inh-2 2.7 and L3MBTL1 ctr inactive.
CC(C)c1ccc(N2C(=O)CC(Sc3nc4ccccc4o3)C2=O)cc1 (centres undefined) was read as GCN5L2 inh inactive, APE1 inh inactive, RECQ1 inh-1 inactive, JMJD2E inh inactive, BLM inh inactive and L3MBTL1 inh-1 inactive.
For Cc1cc(O)cc(O)c1C(=O)OC1(C)C(=O)C=C2C=C(/C=C/C(=O)O)OC=C2C1=O (centres undefined) the results were APE1 inh 14µM, RECQ1 inh-1 28µM, JMJD2E inh inconclusive, BLM inh inactive and RECQ1 inh-2 inconclusive.
For Cc1ccc(NC(=O)C(Cc2ccccc2)NS(=O)(=O)c2ccc3c(c2)CCC(=O)N3)cc1 (centres undefined) the results were GCN5L2 inh inactive and BLM inh inactive.
Screening COc1cccc(C(=O)N(Cc2cc3cc(C)ccc3[nH]c2=O)C(C)C)c1 returned GCN5L2 inh inactive, APE1 inh inactive, RECQ1 inh-1 inconclusive, JMJD2E inh inconclusive, BLM inh inactive, L3MBTL1 inh-1 inactive and RECQ1 inh-2 inactive.
`Cc1oc(C)c2c(=O)ccc3c(c12)OC(N)=C(C#N)C3c1ccccc1` (centres undefined) gave GCN5L2 inh inactive, APE1 inh inactive, RECQ1 inh-1 inconclusive, JMJD2E inh inconclusive, BLM inh inactive, L3MBTL1 inh-1 inactive and RECQ1 inh-2 inactive.
`O=C(O)c1cccc(N/N=C/c2ccc(OC(F)(F)F)cc2)c1` gave GCN5L2 inh inactive, APE1 inh inactive and BLM inh inactive.
For O=C(Nc1ccccc1)N1CCC2(CC1)CCN(C(=O)c1cccc(F)c1)CC2 the results were GCN5L2 inh inactive, APE1 inh inactive, RECQ1 inh-1 inactive and BLM inh inactive.
Screening CC(C)C[C@H](NC(=O)[C@H](Cc1ccccc1)NC(=O)[C@@H]1CCCN1C(=O)[C@H](CC(=O)O)NC(=O)[C@@H]1CCC(=O)N1)C(=O)N[C@@H](CCCN=C(N)N)C(=O)N[C@@H](Cc1ccccc1)C(N)=O returned GCN5L2 inh inactive, APE1 inh inconclusive, RECQ1 inh-1 inactive and BLM inh inactive.
Screening Cc1nc2sc3c(c2c(=O)[nH]1)CCC3 returned GCN5L2 inh inactive, APE1 inh inactive, RECQ1 inh-1 inactive, JMJD2E inh inactive and BLM inh inactive.
Screening COc1ccccc1NC(=O)CCNS(=O)(=O)c1ccc2c(c1)CCN2C(C)=O returned GCN5L2 inh inactive, APE1 inh inactive and BLM inh inactive.
Cc1ccc(S(=O)(=O)NNC(=O)Nc2ccc(Cl)cc2)cc1 was read as GCN5L2 inh inactive, APE1 inh inactive, RECQ1 inh-1 22µM, JMJD2E inh inactive, BLM inh inactive, L3MBTL1 inh-1 inactive and RECQ1 inh-2 inactive.
For c1ccc2c(c1)nc(N1CCOCC1)c1nnnn12 the results were GCN5L2 inh inactive, APE1 inh inactive, RECQ1 inh-1 inactive, JMJD2E inh inconclusive, BLM inh inactive and L3MBTL1 inh-1 inactive.
